High-throughput results from PubChem BioAssay.
PI5P4Ka inh – inhibitors of human PI5P4K alpha. PI5P4Kalpha enzyme, ADP-Glo luminescence, 60 min; active compounds read low. max response, %. P48426. 1.2% of 330,000 active; active = max response of -50% or lower; inconclusive = between -30% and -50%; inactive = -30% or higher; also: value at the top dose of about 77 µM; % is scaled to controls: 0 for no effect and ±100 for the full control effect
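Luminescence from ADP-Glo served as readout of PI5P4Kalpha activity in a qHTS format. Reaction: enzyme, substrate, compound, ATP at 5 microM final, 60 min at RT.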
L3MBTL1 inh – L3MBTL1 (human) inhibition | AlphaScreen L3MBTL1–H3K9me1 peptide binding | AID 485360 | 0.66% of 230,000 active | Potency, µM (series often up to 57.1 µM), inactives show top-dose activity, negative = inhibition, hits mostly inhibitors | Q9Y468; also: potency is read from the fitted curve at half-maximal effect; % is scaled to controls: 0 for no effect and ±100 for the full control effect; nearly all actives have a fitted effect of over 60% in size
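L3MBTL1 (50 nM) pre-complexed 30 min with biotinylated H3(1-15)K9me1 peptide (75 nM), then compounds added for 30 min at room temperature; AlphaScreen streptavidin donor/nickel chelate acceptor beads (10 ug/mL final) read after 30 min dark incubation.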
G9a inh – blocks human histone lysine methyltransferase G9a; Q96KQ7; G9a H3K9 monomethylation, AlphaScreen, 2 h; Potency, µM (highest dose often 102 µM), for inactives: top-dose activity, negative = inhibition, usual class: inhibitors; 8.8% of 350,000 active; also: potency is read from the fitted curve at half-maximal effect; % is scaled to controls: 0 for no effect and ±100 for the full control effect; nearly all actives have a fitted effect of over 75% in size
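Signal arises when biotinylated H3K9 peptide, once monomethylated, bridges streptavidin donor and antibody-captured acceptor beads. Enzyme at 20 nM was preincubated 15 min with test compounds; peptide 500 nM and SAM 20 uM then reacted for 2 h.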
BAZ2B inh – BAZ2B (human) inhibition; Q9UIF8; AlphaScreen BAZ2B-H3K14Ac peptide displacement; Potency, µM (top dose mostly 114 µM), without a hit: at the highest dose activity change, negative = inhibition, actives largely listed as inhibitors; 4.4% of 360,000 active; AID 504333; also: potency is read from the fitted curve at half-maximal effect; % is scaled to controls: 0 for no effect and ±100 for the full control effect; nearly all actives have a fitted effect of over 60% in size
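BAZ2B 50 nM plus b-H3(5-23)K14Ac 50 nM, PBS pH 7.4/0.01% Tween-20, 30 min RT; compound added (max 110 uM), 30 min RT; streptavidin donor/Ni-chelate acceptor beads 10 ug/mL final, 20 min dark; AlphaScreen read.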
JMJD2A Tudor – inhibitors of human JMJD2A Tudor domain; O75164; AlphaScreen JMJD2A-Tudor / H3K4me3 peptide binding; Potency, µM (titrated, usually from 114 µM), without a hit: top-dose activity change, negative = inhibition, usual class: inhibitors; 4.4% of 390,000 active; AID 504339; also: potency is read from the fitted curve at half-maximal effect; % is scaled to controls: 0 for no effect and ±100 for the full control effect; nearly all actives have a fitted effect of over 50% in size
HP1b chromo inh – HP1-beta chromodomain-methylated histone interaction inhibition | AlphaScreen HP1-beta / biotin-H3K9me3 peptide binding | P83916 | 0.56% of 390,000 active | Potency, µM (top dose mostly 114 µM), inactives show top-dose activity change, negative = inhibition, usual class: inhibitors; also: potency is read from the fitted curve at half-maximal effect; nearly all actives have a fitted effect of over 70% in size
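Compound inhibition of the preformed complex between 50 nM HP1-beta and 50 nM biotinylated H3K9me3 peptide was read by AlphaScreen. Buffer was PBS pH 7.4 with 0.01% Tween-20. Incubations ran 30 min at room temperature, with 10 ug/mL donor/acceptor beads.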
Numbers without * were called inactive; ? = inconclusive; · = no result given; [ ] = dose if it differs, or a comment. Most compounds without a hit are left out; they make up all but 11% or so of the library. Unless noted, calls follow the shape of the dose curve; as a rule, active = well fitted inhibition curve with a large enough effect; inconclusive = small, poorly fitted or top-dose-only effect; inactive = no such curve, though single readings can be large or run the other way.

SMILES	PI5P4Ka inh	L3MBTL1 inh	G9a inh	BAZ2B inh	JMJD2A Tudor	HP1b chromo inh
O=C1C(=C(c2ccccc2)c2ccccc2)Nc2ccccc21	5	·	-147%[59 µM]	11µM*	28µM*	16µM*
CCCCOC(=O)C1CCCC(C(=O)OCCCC)N1 (stereo unspecified)	2	6%	50µM*	-1%	-31%	38%
Cc1cc(Cl)cc(Cl)c1OCCOCCN(C)C	1	4%	11µM*	?	6.3µM*	?
N#Cc1c2n(c(=S)n(-c3ccccc3[N+](=O)[O-])c1=O)CCCCC2	8	10%	40µM*	·	?	-7%
CCC(CC)C(=O)Nc1ccc(OCc2cc(=O)n3c4c(sc3n2)CCCC4)cc1	·	·	10%[59 µM]	7%	-14%	31%
CNc1nc(-c2ccccn2)nnc1-c1ccccc1	-1	·	2%[12.7 µM]	0.89µM*	5.6µM*	30%
O=C(c1ccccc1)c1cnc2ccc(Cl)cc2c1N1CCOCC1	-5	·	50µM*	?	?	-1%
CCN(CC)S(=O)(=O)c1ccc2c(c1)N(CC(=O)NCCc1ccc(OC)c(OC)c1)C(=O)CO2	·	·	-19%[59 µM]	-9%	-17%	52%
Cc1ccc(NC(=O)/C(C#N)=C/c2cc(C)n(-c3ccc(Br)cc3)c2C)cc1C	·	·	1%[59 µM]	5%	-9%	40%
CCOc1ccc(N(CC(=O)O)S(=O)(=O)c2cccnc2)cc1	1	·	79µM*	5%	-16%	46%
COc1cc(OC)c(NC(=O)c2nnn(Cc3ccc(C)cc3)c2N)cc1Cl	·	·	-24%[59 µM]	-12%	-12%	4%
COc1ccccc1N1CCN(C(=O)c2cc3c(=O)oc4ccccc4c3s2)CC1	·	·	6%[59 µM]	7%	-17%	10%
O=C(NNc1ccc([N+](=O)[O-])cc1)c1ccccc1Cl	-2	-11%	?	-4%	-19%	17%
CCC(=O)N1c2ccccc2NC2=C(C(=O)CC(c3ccco3)C2)C1c1ccco1 (stereo unspecified)	-10	·	-51%[12.7 µM]	-33%	-8%	3%
O=C(Nc1ccc(Br)cc1)c1cc([N+](=O)[O-])cc([N+](=O)[O-])c1	-3	3%	·	-36%	-20%	10%
CCOC(=O)c1ccc(NC(=O)CCCn2c(=O)c3cccn3c3cccnc32)cc1	·	·	-4%[59 µM]	-9%	-26%	-5%
O=C(NNS(=O)(=O)c1ccc(Cl)cc1)c1sccc1-n1cccc1	·	-8%	?	-36%	13µM*	-4%
CCOC(=O)C1CCCN(C(=S)NC2CCCCC2)C1 (stereo unspecified)	-7	-3%	1%	-7%	-13%	12%
Cc1ccc2c(=O)cc(C(=O)Nc3ccc(S(=O)(=O)Nc4nc(C)cc(C)n4)cc3)oc2c1	·	·	-3%[59 µM]	-32%	-29%	46%
COc1ccccc1NS(=O)(=O)c1cc(NC(=O)c2cccc(S(=O)(=O)N(C)C)c2)ccc1N1CCOCC1	-1	-15%	18µM*	4%	-21%	41%
CSc1ncc(C(=O)NCc2ccc(C)cc2)c(C)n1	·	·	2%[59 µM]	2%	-8%	12%
CCOc1ccc(CC(=O)C2=C(N3CCOCC3)CC(C)(C)CC2=O)cc1OCC	1	·	25µM*	-24%	-19%	28%
O=C(NCc1nc2ccccc2[nH]1)c1c(F)cccc1F	·	·	8%[59 µM]	-11%	-4%	18%
CCOc1ccccc1NC(=O)CSc1ncc2c(n1)-c1ccccc1N(CC)S2(=O)=O	·	·	-2%[59 µM]	0%	-2%	28%
CCn1c2cc(C)sc2c2cnn(Cc3ccccc3F)c(=O)c21	·	·	·	·	14%	·
O=C(On1c(-c2ccccc2)nc2ccccc2c1=O)c1ccco1	·	·	?	-29%	89µM*	-4%
CCSC1=NSC2=NC(=O)/C(=C\c3coc4ccccc4c3=O)C(=N)N12	-59*	4%	?	?	10%	70%
CCN(CC)CCNC(=O)c1ccc(NC(=O)C2CC(=O)N(c3ccc4c(c3)OCCO4)C2)cc1 (stereo unspecified)	5	-5%	40µM*	0%	-9%	13%
CC1(C)CC(N2CCCCC2)=CC(=[N+]2CCCCC2)C1	-5	·	?	-17%	-17%	8%
